Inconclusive results are not listed. Active and inactive are the calls of the source. Unless noted, calls follow the shape of the dose curve; as a rule, active = well fitted curve in the direction sought with a large enough effect in the repeat runs; inconclusive = weak or mixed curves; inactive = no such curve, though single readings can be large; an effect the other way counts as inactive or inconclusive.
Tests used:
[1] = target: Nuclear receptor subfamily 1 group I member 3 (Homo sapiens) (UniProt Q14994); assay: qHTS assay to identify small molecule agonists of the constitutive androstane receptor (CAR) signaling pathway (AID 1224839);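 also: HepG2 cells stably carrying human CAR and a CYP2B6 luciferase reporter; series mostly up to about 92 µM; nearly all actives have a fitted effect of over 15% in size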
Nuclear receptor subfamily 1 group I member 3 (Homo sapiens), sequence (Q14994 whole entry, looked up): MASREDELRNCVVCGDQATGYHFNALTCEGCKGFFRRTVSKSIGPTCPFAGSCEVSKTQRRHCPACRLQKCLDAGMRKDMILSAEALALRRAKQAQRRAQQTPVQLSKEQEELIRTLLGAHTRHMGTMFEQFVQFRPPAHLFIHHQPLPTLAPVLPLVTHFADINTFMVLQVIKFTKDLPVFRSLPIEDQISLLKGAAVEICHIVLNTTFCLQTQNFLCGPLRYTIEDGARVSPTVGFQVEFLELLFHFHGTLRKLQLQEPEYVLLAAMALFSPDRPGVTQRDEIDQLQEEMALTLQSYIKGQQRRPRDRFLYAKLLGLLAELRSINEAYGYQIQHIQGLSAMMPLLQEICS
Summary of the method: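 Compounds tested at 15 concentrations on HepG2 cells stably harbouring hCAR and CYP2B6-2.2kb reporter constructs, co-treated with PK11195 (0.75 uM final), 24 h at 37 C; luminescent reporter signal quantified.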

[2] = qHTS assay to identify small molecule antagonists of the estrogen related receptor signaling pathway with the pleiotropic PPARgamma coactivator (PGC) from Tox21 10K library - cell viability counter screen (AID 1224840; active = well fitted cell-killing curve with a large enough effect in the repeat runs, not every such curve was filed as active; also: nearly all actives have a fitted effect of over 40% in size)
Summary of the method: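 Viability counter screen, PGC/ERR cells: 17.5 h compound exposure at 37 C, CellTiter-Fluor fluorescence endpoint.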

[3] = qHTS assay to identify small molecule agonists of the hypoxia (HIF-1) signaling pathway - cell viability counter screen (AID 1224844; calls by dose curve; also: nearly all actives have a fitted effect of over 50% in size)
Summary of the method: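 Same wells as the HIF-1 reporter screen; ME-180 cells carrying HRE-bla, 17 hr treatment at 37C; CellTiter-Glo luminescence read after 30 min at room temperature.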

[4] = qHTS assay to identify small molecule agonists of H2AX (AID 1224845; active = well fitted activation curve with a large enough effect in the signal ratio in the repeat runs, not every such curve was filed as active; the % refers to the signal ratio)
Summary of the method: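 Phospho-H2AX Ser139 measured by HTRF (ex 320 nm; em 665 and 620 nm) after 24 hr antibody incubation. Compounds, 15 concentrations, 0.76% DMSO, were applied to CHO-K1 cells for 3hr at 37C before lysis.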

[5] = qHTS assay to identify small molecule agonists of the hypoxia (HIF-1) signaling pathway (AID 1224846; active = well fitted activation curve with a large enough effect in the signal ratio in the repeat runs, not every such curve was filed as active; the % refers to the signal ratio)
Summary of the method: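 In ME-180 cells bearing an HRE-bla construct, 17 h treatment with DMSO-dissolved compounds at 37C was followed by CCF4-AM loading to quantify reporter induction.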

[6] = qHTS assay to identify small molecule agonists of H2AX - cell viability counter screen (AID 1224847; calls by dose curve; also: top concentration of the series differs between compounds; nearly all actives have a fitted effect of over 30% in size)
Summary of the method: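 Compounds tested at 15 concentrations were incubated 3 hr at 37C with wild-type CHO-K1 cells; cellular ATP-based luminescence (CellTiter-Glo) indicated viability.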

[7] = qHTS RealTime-Glo MT Cell Viability Assay in HepG2 cells - 24 hour (AID 1224867); also: nearly all actives have a fitted effect of over 50% in size
Summary of the method: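 Compound treatment began 5 h after plating HepG2 cells (600/well) with NanoLuc luciferase and prosubstrate. Plates stayed at 37 C for 40 h; luminescence was captured at six time points, 0 h through 40 h.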

[8] = qHTS RealTime-Glo MT Cell Viability Assay in HEK293 cells - 32 hour (AID 1224868); also: top concentration of the series differs between compounds; nearly all actives have a fitted effect of over 50% in size
Summary of the method: (§1)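 Quantitative high-throughput screen of the Tox21 10K library in HEK293: cells and RealTime-Glo reagents plated together, compound added at 5 h, luminescence monitored through 40 h at 37 C.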

[9] = A CellTox Green Cytotoxicity Assay to monitor cytotoxicity in HEK293 cells - 0 hour (AID 1224869); also: nearly all actives have a fitted effect of over 50% in size
Summary of the method: (§2)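 Homogeneous no-lysis format: HEK293 cell suspension mixed with CellTox Green reagent, seeded, incubated 5 h at 37 C/5% CO2, then dosed by pintool with compound in DMSO.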

[10] = qHTS RealTime-Glo MT Cell Viability Assay in HepG2 cells - 40 hour (AID 1224870); also: nearly all actives have a fitted effect of over 50% in size
Summary of the method: (§3)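 Real-time viability: cells seeded at 600 per well together with NanoLuc and cell-permeant prosubstrate, compounds added after 5 h incubation. Luminescence tracked at 0, 8, 16, 24, 32 and 40 h of exposure.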

[11] = A CellTox Green Cytotoxicity Assay to monitor cytotoxicity in HEK293 cells - 40 hour (AID 1224871); also: nearly all actives have a fitted effect of over 45% in size
Summary of the method: as §2

[12] = qHTS RealTime-Glo MT Cell Viability Assay in HepG2 cells - 8 hour (AID 1224873); also: nearly all actives have a fitted effect of over 55% in size
Summary of the method: as §3

[13] = qHTS RealTime-Glo MT Cell Viability Assay in HEK293 cells - 40 hour (AID 1224874); details: RealTime-Glo luminescence; max response: active compounds read low; also: nearly all actives have a fitted effect of over 50% in size
Summary of the method: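 Measured as luminescence from the same continuously cultured HEK293 wells at successive time points (0, 8, 16, 24, 32, 40 h) after compound addition. Reagent present from seeding; dosing at 5 h; incubation 37 C.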

[14] = A CellTox Green Cytotoxicity Assay to monitor cytotoxicity in HEK293 cells - 24 hour (AID 1224875); also: series mostly up to about 77 µM; nearly all actives have a fitted effect of over 45% in size
Summary of the method: as §2

[15] = qHTS assay to identify small molecule antagonists of the estrogen related receptor signaling pathway with the pleiotropic PPARgamma coactivator (PGC) from Tox21 10K library (AID 1224841; call rule not given here)
Summary of the method: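 In the PGC/ERR line, DMSO solutions of test chemicals are pin-delivered to 2,000 cells/well six hours after dispensing. Following eighteen hours' incubation, One-Glo reagent is added and luminescence recorded.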

[16] = qHTS assay to identify small molecule agonists of the estrogen related receptor signaling pathway with the pleiotropic PPARgamma coactivator (PGC) from Tox21 10K library (AID 1224842); also: nearly all actives have a fitted effect of over 15% in size
Summary of the method: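 Luminescence from One-Glo (30 min, room temperature) measured after PGC/ERR cells had 18 h at 37 C with pinned compound (23 nL in DMSO). Cells had been seeded at 2,000 per well and pre-incubated 6 h.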

[17] = qHTS assay to identify small molecule antagonists of the estrogen related receptor (ERR) signaling pathway from Tox21 library (AID 1224848); also: nearly all actives have a fitted effect of over 50% in size
Summary of the method: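 ERR cell line, 2,000 cells/well. 6 h settle, then compound (DMSO) added; 18 h at 37 C; ONE-Glo luminescence after 30 min RT.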

[18] = qHTS assay to identify small molecule agonists of the estrogen related receptor (ERR) signaling pathway from Tox21 library (AID 1224849; calls by dose curve; also: nearly all actives have a fitted effect of over 15% in size)
Summary of the method: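 Reporter cells (ERR, NTP source) treated with Tox21 10K compounds 18 h, 37 C. Readout: ONE-Glo luminescence, 30 min RT.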

[19] = qHTS RealTime-Glo MT Cell Viability Assay in HEK293 cells - 16 hour (AID 1224872)
Summary of the method: as §1

[20] = target: Thyrotropin receptor (Homo sapiens) (UniProt P16473); assay: qHTS assay to identify small molecule agonists of the thyroid stimulating hormone receptor (TSHR) signaling pathway (AID 1224843; calls by dose curve; also: nearly all actives have a fitted effect of over 45% in size)
Thyrotropin receptor (Homo sapiens), sequence (P16473 whole entry, looked up): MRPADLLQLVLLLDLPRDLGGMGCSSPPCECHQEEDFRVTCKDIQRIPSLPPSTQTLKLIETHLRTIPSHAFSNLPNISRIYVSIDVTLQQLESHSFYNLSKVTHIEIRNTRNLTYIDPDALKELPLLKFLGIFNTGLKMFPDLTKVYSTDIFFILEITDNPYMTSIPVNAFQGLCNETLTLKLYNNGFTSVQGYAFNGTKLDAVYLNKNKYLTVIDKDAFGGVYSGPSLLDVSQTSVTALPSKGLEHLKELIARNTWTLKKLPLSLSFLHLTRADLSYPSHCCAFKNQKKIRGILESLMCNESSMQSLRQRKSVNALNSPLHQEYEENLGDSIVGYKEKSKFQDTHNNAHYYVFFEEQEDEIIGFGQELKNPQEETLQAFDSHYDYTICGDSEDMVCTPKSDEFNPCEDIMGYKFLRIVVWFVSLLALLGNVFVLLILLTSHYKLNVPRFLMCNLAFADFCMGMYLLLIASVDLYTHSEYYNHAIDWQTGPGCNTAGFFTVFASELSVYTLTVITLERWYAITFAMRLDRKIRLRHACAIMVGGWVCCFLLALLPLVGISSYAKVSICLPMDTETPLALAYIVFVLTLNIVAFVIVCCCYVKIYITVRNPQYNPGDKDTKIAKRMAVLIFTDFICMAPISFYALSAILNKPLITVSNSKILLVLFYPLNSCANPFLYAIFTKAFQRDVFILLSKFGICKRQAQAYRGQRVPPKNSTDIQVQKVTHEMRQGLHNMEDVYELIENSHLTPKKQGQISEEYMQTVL
Summary of the method: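 A cell-based cAMP HTRF format was run in TSHR-transfected HEK293 cells, 800 per well. Treatment: 30 min, room temperature. Detection: 1 h with labelled cAMP and anti-cAMP cryptate. Concentration-response over 15 points, three replicates.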
% is scaled to controls: 0 for no effect and ±100 for the full control effect.

O=S1(=O)CCCC1
inactive: Potency [1] | outcome [2] | outcome [3] | outcome [4] | outcome [5] | Potency [6] | outcome [7] | Potency [8] | Potency [9] | outcome [10] | Potency [11] | outcome [12] | max response [13] 9.26% | Potency [14]

F[Si-2](F)(F)(F)(F)F
inactive: Potency [1] | outcome [2] | Potency [15] | outcome [16] | outcome [3] | outcome [4] | outcome [5] | Potency [6] | Potency [17] | outcome [18] | outcome [7] | Potency [8] | Potency [9] | outcome [10] | Potency [11] | Potency [19] | max response [13] -1.11% | Potency [14]

CCCCCCCCCCCCC1CO1 (stereo not given)
inactive: Potency [1] | outcome [2] | outcome [3] | outcome [4] | outcome [5] | outcome [7] | Potency [8] | Potency [9] | outcome [10] | Potency [11] | Potency [19] | outcome [12] | max response [13] -5.34% | Potency [14]

COc1cc2c(Nc3ccc(Br)cc3F)ncnc2cc1OCC1CCN(C)CC1
inactive: Potency [1] | outcome [2] | outcome [3] | outcome [4] | outcome [5] | Potency [6] | Potency [8] | Potency [9] | outcome [10] | Potency [11] | Potency [19] | outcome [12] | max response [13] 6.99% | Potency [14]

Cc1ccccc1C(=O)N1CC/C(=N\OS(=O)(=O)O)c2ccc(Cl)cc21
inactive: Potency [1] | outcome [2] | outcome [16] | outcome [20] | outcome [3] | outcome [5] | Potency [17] | outcome [18] | Potency [8] | Potency [9] | outcome [10] | Potency [11] | Potency [19] | outcome [12] | max response [13] -2.43% | Potency [14]

CCCCCCCCC(=O)OCC
inactive: outcome [2] | Potency [15] | outcome [16] | outcome [20] | outcome [3] | outcome [4] | outcome [5] | Potency [6] | Potency [17] | outcome [18] | Potency [8] | outcome [10] | Potency [11] | Potency [19] | outcome [12] | max response [13] 9.15% | Potency [14]

CC(C)C(=O)Nc1cccc(C(F)(F)F)c1
inactive: Potency [1] | Potency [15] | outcome [16] | outcome [3] | outcome [4] | outcome [5] | Potency [6] | Potency [17] | outcome [18] | outcome [7] | Potency [8] | Potency [9] | outcome [10] | Potency [11] | outcome [12] | max response [13] -2.33% | Potency [14]

CCCCC(CC)COC(=O)c1ccccc1 (stereo not given)
inactive: Potency [1] | outcome [3] | outcome [4] | outcome [5] | Potency [6] | outcome [7] | Potency [8] | outcome [10] | Potency [11] | Potency [19] | outcome [12] | max response [13] 3.3% | Potency [14]

O=C(O)c1ccc(OCCN2CCCCC2)cc1
inactive: outcome [2] | Potency [15] | outcome [16] | outcome [20] | outcome [3] | outcome [4] | outcome [5] | Potency [6] | Potency [17] | outcome [18] | outcome [7] | Potency [8] | Potency [9] | outcome [10] | Potency [11] | Potency [19] | outcome [12] | max response [13] 5.16% | Potency [14]

CC(=O)Nc1ncc([N+](=O)[O-])s1
inactive: outcome [2] | Potency [15] | outcome [16] | outcome [20] | outcome [3] | outcome [4] | outcome [5] | Potency [6] | Potency [17] | outcome [7] | Potency [8] | Potency [9] | outcome [10] | Potency [11] | outcome [12] | max response [13] 0.8% | Potency [14]

O=CO
inactive: activation [1] -3.71% [at 8.39 µM] | activation [16] -0.64% [at 8.39 µM] | activity change, negative = cytotoxicity [3] -0.151% [at 6.97 µM] | activation (H2AX phosphorylation) [4] 0.0105% [at 14 µM] | activation [5] -0.756% [at 7.01 µM] | activity, negative = inhibition [17] -2.33% [at 8.39 µM] | activity change, positive = activation [18] -1.2% [at 8.39 µM] | activity change, negative = cytotoxicity [7] 0.773% [at 6.97 µM] | cytotoxicity [9] -3.71% [at 6.97 µM] | activity change, negative = cytotoxic [10] 17.5% [at 6.97 µM] | activity change, negative = cytotoxicity [19] 2.46% [at 6.97 µM] | viability change, negative = cytotoxic [12] -8.93% [at 6.97 µM] | max response [13] -0.6%

CC1=NN(c2ccc(S(=O)(=O)O)cc2)C(=O)C1N=Nc1ccccc1 (stereo not given)
inactive: Potency [1] | outcome [3] | outcome [5] | Potency [6] | outcome [10] | Potency [11] | outcome [12] | Potency [14]

NC(=O)C1(N2CCCCC2)CCN(CCCC(=O)c2ccc(F)cc2)CC1
inactive: outcome [2] | Potency [15] | outcome [16] | outcome [20] | outcome [3] | outcome [4] | outcome [5] | Potency [6] | Potency [17] | outcome [18] | outcome [7] | outcome [10] | Potency [11] | Potency [19] | max response [13] -22.3% | Potency [14]

CC(C)CCC(=O)CCC(C)C
inactive: outcome [2] | Potency [15] | outcome [16] | outcome [20] | outcome [3] | outcome [4] | outcome [5] | Potency [6] | Potency [17] | outcome [18] | Potency [8] | Potency [9] | outcome [10] | Potency [11] | Potency [19] | outcome [12] | max response [13] 1.42% | Potency [14]

CC(=O)c1ccc2c(c1)CCCC2
inactive: Potency [1] | outcome [16] | outcome [20] | outcome [3] | outcome [4] | outcome [5] | Potency [17] | outcome [18] | outcome [7] | Potency [8] | Potency [9] | outcome [10] | Potency [11] | Potency [19] | outcome [12] | max response [13] -1.61% | Potency [14]

O=C(O)c1ccccc1C(=O)Nc1ccc(S(=O)(=O)Nc2nccs2)cc1
inactive: Potency [1] | outcome [2] | outcome [3] | outcome [4] | Potency [6] | outcome [7] | Potency [8] | Potency [9] | outcome [10] | Potency [11] | Potency [19] | outcome [12] | max response [13] -1.33% | Potency [14]
